Measurements as given in PubChem BioAssay AID1159580 (chemical genetic matrix, 2015).
Several values for one entry are separate records, joined by “and”; a condition that tells them apart may be missing. Equal values may be shown once. The whole screen tested about 5,500 compounds, of which about 2,000 (36%) were called active. Another 18% or so got no clear call; they are omitted. Cut-off read from the data, not from the text of the source: active = normalized growth mostly below about 0.91 (no sharp cut-off); inconclusive = no clear call, values can overlap the other calls; inactive = mostly above about 0.92. Some of the results follow.

Assay: chemical genetic growth profiling, strain panel (AID 1159580);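 note: tested at 20 µM; growth read once vehicle control cultures reached saturation at 30 °C; 1 = growth at the plate median or of vehicle wells; lower values mean less growth of the strain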
Settings: S. cerevisiae deletion strains, growth OD
[1] = locus YAL013W, strain DEP1, stronger effect = lower value
[2] = locus YBR229C, strain ROT2, stronger effect = lower value
[3] = locus YDL101C, strain DUN1, stronger effect = lower value
[4] = locus YDR150W, strain NUM1, stronger effect = lower value
[5] = locus YEL061C, strain CIN8, stronger effect = lower value
[6] = locus YHR030C, strain SLT2, stronger effect = lower value
[7] = locus YJL187C, strain SWE1, stronger effect = lower value
[8] = locus YJR043C, strain POL32, stronger effect = lower value
[9] = locus YJR075W, strain HOC1, stronger effect = lower value
[10] = locus YLR039C, strain RIC1, stronger effect = lower value
[11] = locus YLR262C, strain YPT6, stronger effect = lower value
[12] = locus YMR263W, strain SAP30, stronger effect = lower value

Measured: normalized growth

Cc1ccc2c(c1)N(CCO)C(C)(C)CC2C (centres undefined)
inactive: [1] 1 | [2] 0.997 | [3] 0.97 | [4] 0.909 | [5] 1.03 | locus YGR078C, strain PAC10, stronger effect = lower value 0.986 | [6] 0.982 | locus YHR087W, strain rtc3, stronger effect = lower value 0.961 | [7] 1 | [8] 0.98 | [9] 0.975 | [10] 0.969 | locus YLR058C, strain SHM2 (second series), stronger effect = lower value 0.988 | locus YLR085C, strain ARP6, stronger effect = lower value 1.03 | [11] 0.955 | locus YML094W, strain GIM5, stronger effect = lower value 0.993 | locus YMR219W, strain ESC1, stronger effect = lower value 0.987 | [12] 0.997 | locus YNL153C, strain GIM3, stronger effect = lower value 1 | locus YNL298W, strain CLA4 (second series), stronger effect = lower value 1.04 | locus YNL322C, strain KRE1, stronger effect = lower value 1 | locus YNR030W, strain Alg12, stronger effect = lower value 0.986 | locus YOL006C, strain TOP1, stronger effect = lower value 1.02 | locus YPL055C, strain LGE1, stronger effect = lower value 0.962 | locus YPL241C, strain CIN2, stronger effect = lower value 0.998 | locus YPR135W, strain CTF4, stronger effect = lower value 0.953

COc1cc(OC)c(OC)cc1C=O
inactive: [1] 0.991 | locus YAL021C, strain ccr4, stronger effect = lower value 1.01 | locus YAL026C, strain drs2, stronger effect = lower value 1 | locus YAL030W, strain snc1, stronger effect = lower value 0.998 | locus YBL061C, strain skt5, stronger effect = lower value 0.991 | locus YBR009C, strain hhf1, stronger effect = lower value 0.993 | locus YBR021W, strain FUR4, stronger effect = lower value 1.03 | locus YBR023C, strain chs3, stronger effect = lower value 0.991 | locus YBR171W, strain sec66, stronger effect = lower value 0.991 | [2] 1.01 | locus YBR231C, strain swc5, stronger effect = lower value 0.998 | locus YBR279W, strain paf1, stronger effect = lower value 0.997 | locus YCL011C, strain gbp2, stronger effect = lower value 1 | locus YCL016C, strain dcc1, stronger effect = lower value 0.995 | locus YCL029C, strain bik1, stronger effect = lower value 0.972 | locus YCL061C, strain MRC1, stronger effect = lower value 0.996 | locus YCL069W, strain vba3, stronger effect = lower value 0.999 | locus YCR088W, strain abp1, stronger effect = lower value 0.999 | locus YDL005C, strain med2, stronger effect = lower value 0.985 | locus YDL035C, strain GPR1, stronger effect = lower value 1.01 | locus YDL040C, strain nat1, stronger effect = lower value 0.998 | locus YDL074C, strain BRE1, stronger effect = lower value 1 | [3] 1.02 | locus YDL185W, strain tfp1, stronger effect = lower value 0.94 | locus YDL192W, strain arf1, stronger effect = lower value 0.997 | locus YDR001C, strain nth1, stronger effect = lower value 0.999 | locus YDR069C, strain doa4, stronger effect = lower value 0.991 | locus YDR101C, strain arx1, stronger effect = lower value 0.989 | locus YDR137W, strain rgp1, stronger effect = lower value 0.973 | [4] 0.991 | locus YDR159W, strain sac3, stronger effect = lower value 1 | locus YDR162C, strain NBP2, stronger effect = lower value 1.06 | locus YDR195W, strain ref2 1.01 | locus YDR297W, strain sur2, stronger effect = lower value 0.989 | locus YDR318W, strain mcm21, stronger effect = lower value 0.994 | locus YDR334W, strain swr1, stronger effect = lower value 0.987 | locus YDR335W, strain msn5, stronger effect = lower value 1 | locus YDR388W, stronger effect = lower value 0.988 | locus YDR392W, strain spt3, stronger effect = lower value 0.999 | locus YDR502C, strain sam2, stronger effect = lower value 0.995 | locus YEL003W, strain gim4, stronger effect = lower value 0.999 | locus YEL037C, strain rad23, stronger effect = lower value 1 | locus YEL061C, strain CIN8 (second series), stronger effect = lower value 1 | [5] 1.01 | locus YER015W, strain faa2, stronger effect = lower value 0.997 | locus YER016W, strain bim1, stronger effect = lower value 0.994 | locus YER110C, stronger effect = lower value 0.968 | locus YER111C, strain swi4, stronger effect = lower value 1 | locus YER155C, strain BEM2 (second series), stronger effect = lower value 1 | locus YER155C, strain BEM2, stronger effect = lower value 0.991 | locus YER167W, strain BCK2, stronger effect = lower value 1.02 | locus YFR010W, strain ubp6, stronger effect = lower value 0.999 | locus YGL078C, strain dbp3, stronger effect = lower value 0.986 | locus YGL086W, strain mad1, stronger effect = lower value 0.984 | locus YGL167C, strain pmr1, stronger effect = lower value 1 | locus YGL173C, strain kem1, stronger effect = lower value 0.997 | locus YGL227W, strain vid30, stronger effect = lower value 0.992 | locus YGL240W, strain doc1, stronger effect = lower value 1.02 | locus YGL248W, strain PDE1, stronger effect = lower value 1.06 | locus YGL253W, strain hxk2, stronger effect = lower value 0.992 | locus YGR135W, strain pre9, stronger effect = lower value 1.03 | locus YGR252W, strain gcn5, stronger effect = lower value 1.08 | locus YHR013C, strain ard1, stronger effect = lower value 1.02 | locus YHR027C, strain rpn1, stronger effect = lower value 0.994 | [6] 0.994 and 0.979 | locus YHR079C, strain IRE1 (second series), stronger effect = lower value 0.987 | locus YHR079C, strain IRE1, stronger effect = lower value 0.996 | locus YHR094C, strain hxt1, stronger effect = lower value 1 | locus YHR129C, strain ARP1, stronger effect = lower value 1.02 | locus YHR142W, strain chs7, stronger effect = lower value 0.998 | locus YHR200W, strain rpn10, stronger effect = lower value 0.978 | locus YIL066C, strain RNR3, stronger effect = lower value 1.04 | locus YIL073C, strain SPO22, stronger effect = lower value 0.955 | locus YIL125W, strain kgd1, stronger effect = lower value 0.998 | locus YIR030C, strain dcg1, stronger effect = lower value 0.99 | locus YJL092W, strain hpr5, stronger effect = lower value 0.995 | locus YJL095W, strain BCK1 (second series), stronger effect = lower value 0.99 | locus YJL095W, strain BCK1, stronger effect = lower value 1.09 and 0.989 | locus YJL115W, strain asf1, stronger effect = lower value 1 | locus YJL129C, strain trk1, stronger effect = lower value 1 | locus YJL134W, strain LCB3, stronger effect = lower value 0.987 | locus YJL154C, strain vps35, stronger effect = lower value 0.995 | locus YJL164C, strain tpk1, stronger effect = lower value 1 | locus YJL166W, strain qcr8, stronger effect = lower value 1.01 | locus YJL168C, strain set2, stronger effect = lower value 0.991 | locus YJL187C, strain SWE1 (second series), stronger effect = lower value 1.04 | [7] 0.991 | [8] 0.986 | locus YJR066W, strain TOR1, stronger effect = lower value 0.916 | [9] 1.01 | locus YKL009W, strain mrt4, stronger effect = lower value 0.972 | locus YKL068W, stronger effect = lower value 0.985 | locus YKL085W, strain MDH1 (second series), stronger effect = lower value 0.988 | locus YKL085W, strain MDH1, stronger effect = lower value 0.988 | locus YKL160W, strain elf1, stronger effect = lower value 1 | locus YKR001C, strain vps1, stronger effect = lower value 1.02 | locus YKR026C, strain gcn3, stronger effect = lower value 0.994 | locus YKR091W, strain srl3, stronger effect = lower value 0.997 | locus YLL001W, strain dnm1, stronger effect = lower value 1.01 | locus YLL026W, stronger effect = lower value 0.99 | locus YLL041C, strain sdh2, stronger effect = lower value 0.996 | locus YLR027C, strain aat2, stronger effect = lower value 1.01 | [10] 0.989 | locus YLR058C, strain SHM2, stronger effect = lower value 1.03 | locus YLR102C, strain apc9, stronger effect = lower value 0.971 | locus YLR113W, strain HOG1, stronger effect = lower value 1.01 | locus YLR221C, strain rsa3, stronger effect = lower value 0.992 | locus YLR258W, strain gsy2, stronger effect = lower value 1 | locus YLR262C, strain YPT6 (second series), stronger effect = lower value 0.985 | [11] 1.02 | locus YLR268W, strain sec22, stronger effect = lower value 0.97 | locus YLR320W, strain mms22, stronger effect = lower value 0.995 | locus YLR330W, strain CHS5, stronger effect = lower value 1.01 | locus YLR342W, strain FKS1 (second series), stronger effect = lower value 1.05 | locus YLR342W, strain FKS1, stronger effect = lower value 0.997 | locus YLR357W, strain rsc2, stronger effect = lower value 0.957 | locus YLR370C, strain arc18, stronger effect = lower value 0.997 | locus YLR371W, strain rom2, stronger effect = lower value 0.993 | locus YLR384C, strain iki3, stronger effect = lower value 1.01 | locus YLR418C, strain cdc73, stronger effect = lower value 1.02 | locus YML016C, strain PPZ1, stronger effect = lower value 1.01 | locus YML032C, strain rad52, stronger effect = lower value 1.04 | locus YML120C, strain ndi1, stronger effect = lower value 0.999 | locus YML124C, strain tub3, stronger effect = lower value 0.984 | locus YMR058W, strain fet3, stronger effect = lower value 1 | locus YMR078C, strain ctf18, stronger effect = lower value 0.982 | locus YMR125W, strain sto1, stronger effect = lower value 0.991 | locus YMR129W, stronger effect = lower value 0.989 | locus YMR205C, strain PFK2, stronger effect = lower value 1 | locus YMR223W, strain ubp8, stronger effect = lower value 1 | locus YMR231W, strain pep5, stronger effect = lower value 0.989 | [12] 1.01 | locus YMR307W, strain GAS1, stronger effect = lower value 1.09 | locus YNL067W, strain RPL9B, stronger effect = lower value 1.04 | locus YNL071W, strain lat1, stronger effect = lower value 1 | locus YNL183C, strain NPR1, stronger effect = lower value 0.946 | locus YNL209W, strain ssb2, stronger effect = lower value 0.996 | locus YNL233W, strain BNI4, stronger effect = lower value 1.06 | locus YNL248C, strain rpa49, stronger effect = lower value 1 | locus YNL250W, strain rad50, stronger effect = lower value 0.964 | locus YNL271C, strain bni1, stronger effect = lower value 0.982 | locus YNL298W, strain CLA4, stronger effect = lower value 0.987 | locus YNL307C, strain MCK1, stronger effect = lower value 0.999 | locus YNL322C, strain KRE1 (second series), stronger effect = lower value 1 | locus YNR049C, strain mso1, stronger effect = lower value 0.992 | locus YNR052C, strain pop2, stronger effect = lower value 0.995 | locus YOL012C, strain htz1 2.03 | locus YOL147C, strain pex11, stronger effect = lower value 1 | locus YOR001W, strain rrp6, stronger effect = lower value 0.998 | locus YOR061W, strain CKA2, stronger effect = lower value 1.01 | locus YOR069W, strain VPS5, stronger effect = lower value 0.989 | locus YOR070C, strain gyp1, stronger effect = lower value 0.979 | locus YOR080W, strain dia2, stronger effect = lower value 0.987 | locus YOR083W, strain WHI5, stronger effect = lower value 1 | locus YOR106W, strain vam3, stronger effect = lower value 1.01 | locus YOR136W, strain idh2, stronger effect = lower value 0.981 | locus YOR144C, strain elg1, stronger effect = lower value 1 | locus YOR184W, strain ser1, stronger effect = lower value 0.993 | locus YOR231W, strain MKK1, stronger effect = lower value 1 | locus YOR265W, strain rbl2, stronger effect = lower value 0.993 | locus YOR270C, strain vph1, stronger effect = lower value 1.01 | locus YOR290C, strain snf2, stronger effect = lower value 1 | locus YOR316C, strain cot1, stronger effect = lower value 0.99 | locus YPL051W, strain arl3, stronger effect = lower value 0.992 | locus YPL078C, strain atp4, stronger effect = lower value 1 | locus YPL106C, strain sse1, stronger effect = lower value 0.958 | locus YPL240C, strain hsp82, stronger effect = lower value 0.992 | locus YPL256C, strain CLN2, stronger effect = lower value 0.976 | locus YPR119W, strain clb2, stronger effect = lower value 0.974 | locus YPR141C, strain kar3, stronger effect = lower value 0.975 | locus YPR163C, strain tif3, stronger effect = lower value 0.981 | locus YPR167C, strain met16, stronger effect = lower value 0.971 | strain wtn01, stronger effect = lower value 0.978
